Only a selection was taken, and hits are over-represented in it overall.
APE1 inh – blocks human APE1 abasic DNA cleavage | Potency, µM (highest dose often 65.8 µM), inactives show at the top dose activity change, negative = inhibition, usual class: inhibitors | recombinant APE1, TAMRA/BHQ-2 abasic DNA cleavage fluorescence | P27695 | hit rate 0.35% among 350,000;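 note: plate controls were vehicle for no effect and reference inhibitor for full effect; nearly all actives have a fitted effect of over 55% in size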
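Step 1: APE1 (0.75 nM) with compound, 15 min RT. Step 2: add 50 nM fluorophore/quencher THF duplex. Step 3: three fluorescence reads 60 s apart (525/598 nm); read 3 minus read 1 = reaction progress.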
BLM helicase inh – inhibitors of human Bloom syndrome helicase BLM | recombinant BLM DNA unwinding, fluorescence dequenching | Potency, µM (doses to about 56.1 µM), for inactives: top-dose activity change, negative = inhibition, usual class: inhibitors | hit rate 0.2% among 350,000;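 note: plate controls were vehicle for no effect and no enzyme for full effect; nearly all actives have a fitted effect of over 35% in size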
L3MBTL1 inh-1 – L3MBTL1 (human) inhibition; Q9Y468; hit rate 0.66% among 230,000; AlphaScreen L3MBTL1–H3K9me1 peptide binding; Potency, µM (titrated, usually from 57.1 µM), without a hit: at the highest dose activity, negative = inhibition, hits mostly inhibitors; note: % is set by controls: 0 for no effect and ±100 for the full control effect; nearly all actives have a fitted effect of over 60% in size
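L3MBTL1 (50 nM) pre-complexed 30 min with biotinylated H3(1-15)K9me1 peptide (75 nM), then compounds added for 30 min at room temperature; AlphaScreen streptavidin donor/nickel chelate acceptor beads (10 ug/mL final) read after 30 min dark incubation.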
KDM4E inh – inhibitors of human JMJD2E histone demethylase. Potency, µM (top dose mostly 57.1 µM), inactives show at the top dose activity change, negative = inhibition, most hits filed as inhibitors. JMJD2E catalytic domain, FDH-coupled NADH fluorescence (FDH is formaldehyde dehydrogenase). hit rate 1.6% among 230,000. B2RXH2; active = well fitted inhibition curve with a large enough effect, not every such curve was filed as active; inconclusive = small, poorly fitted or top-dose-only effect, or another doubt; inactive = no such curve, though single readings can be large or run the other way;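 note: 0% = wells with enzyme and -100% = buffer wells without enzyme; nearly all actives have a fitted effect of over 50% in size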
RGS12 GoLoco inh – inhibitors of human Gai1-RGS12 GoLoco interaction (red fluorophore) | Gai1:RGS12 GoLoco peptide FP, rhodamine, 10 min | hit rate 0.44% among 230,000 | Potency, µM (doses to about 61.6 µM), inactives show at the top dose activity, negative = inhibition, actives largely listed as inhibitors | P63096; active = well fitted inhibition curve with a large enough effect, not every such curve was filed as active; inactive = no such curve, though single readings can be large or run the other way; note: % is set by controls: 0 for no effect and ±100 for the full control effect; nearly all actives have a fitted effect of over 30% in size
RECQ1 inh-1 – inhibitors of human RECQ1 DNA helicase | Potency, µM (top dose mostly 57.3 µM), for inactives: at the highest dose activity, negative = inhibition, hits mostly inhibitors | hit rate 0.54% among 240,000 | P46063 | AID 2549 | RECQ1 DNA unwinding, red fluorescence kinetic read;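 note: plate controls were vehicle for no effect and no enzyme for full effect; nearly all actives have a fitted effect of over 30% in size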
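50 nM RECQ1T1 preincubated 15 min with compound in Tris pH 8.0 buffer with MgCl2, DTT, Tween-20 and 2.5 ug/ml poly(dI-dC); started with 200 nM TAMRA/BHQ-2 forked duplex and 2 mM ATP. Unwinding read as fluorescence (525/598 nm), two reads 2 h apart.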
RECQ1 conf – confirmation of human RECQ1 helicase inhibitors; Potency, µM (titrated, usually from 229 µM), without a hit: top-dose activity change, negative = inhibition, actives largely listed as inhibitors; RECQ1 helicase DNA unwinding, fluorescence; shares compounds with RECQ1 inh-1; AID 2708; hit rate 28% among 610; note: % is set by controls: 0 for no effect and ±100 for the full control effect; nearly all actives have a fitted effect of over 45% in size
ADP FP counter – counter-screen for RECQ1 inhibitors: ADP displacement; shares compounds with RECQ1 inh-1; ADP fluorescence polarization displacement counterscreen; Potency, µM (highest dose often 228 µM), for the others: top-dose activity change, negative = inhibition, actives largely listed as inhibitors; hit rate 27% among 530; note: % is set by controls: 0 for no effect and ±100 for the full control effect; nearly all actives have a fitted effect of over 45% in size
RECQ1 inh-2 – blocks human RECQ1 DNA unwinding | recombinant RECQ1 DNA unwinding, red fluorescence | shares compounds with RECQ1 inh-1 | Potency, µM (titrated, usually from 119 µM), for inactives: at the top dose activity, negative = inhibition, actives largely listed as inhibitors | hit rate 15% among 1,100; note: % is set by controls: 0 for no effect and ±100 for the full control effect; nearly all actives have a fitted effect of over 50% in size
L3MBTL1 inh-2 – L3MBTL1 binding inhibition validated. shares compounds with L3MBTL1 inh-1. L3MBTL1 methyl-lysine binding inhibition, biochemical qHTS. Potency, µM, hits mostly inhibitors. hit rate 91% among 500. AID 540279; note: nearly all actives have a fitted effect of over 70% in size
L3MBTL1 ctr – counter-screen for L3MBTL1 inhibitors: AlphaScreen signal interference; shares compounds with L3MBTL1 inh-1; AlphaScreen counterscreen, signal inhibition; Potency, µM (doses to about 57.1 µM), inactives show at the highest dose activity change, negative = inhibition, hits mostly inhibitors; 500 tested, under 10 active; note: 0% is about no effect
* = called active by the depositor; i = inactive; ? = inconclusive; / = no result shown; ! = not active in a repeat; [ ] = another dose, or the depositor's remark. Unless noted, calls come from the whole dose curve; as a rule, active = well fitted curve in the direction sought with a large enough effect; inconclusive = small, poorly fitted or top-dose-only effect, or another doubt; inactive = no such curve, though single readings can be large; an effect the other way counts as inactive or inconclusive. Potency is the fitted concentration of half-maximal effect.

SMILES	APE1 inh	BLM helicase inh	L3MBTL1 inh-1	KDM4E inh	RGS12 GoLoco inh	RECQ1 inh-1	RECQ1 conf	others
Nc1c(C(=O)NCCc2ccccc2)c2nc3ccccc3nc2n1CCN1CCOCC1	-5%	-13%	49%	?	17%	8.9µM*	-7%[114 µM]	ADP FP counter=-5%[91.9 µM];RECQ1 inh-2=-17%
OC[C@@H](O)[C@H]1O[C@@H]2O[C@H](C(Cl)(Cl)Cl)O[C@@H]2[C@H]1O	-6%	/	/	/	/	/	/
Cc1cc(C=C2C(=O)NC(=S)NC2=O)c(C)n1-c1ccc2c(c1)OCO2	8%	-19%	22µM*	7%	46%	-7%	/	L3MBTL1 inh-2=21*;L3MBTL1 ctr=-11%
C=CCN1C(=O)NC(=O)/C(=C/c2ccoc2)C1=O	-10%	50%	22µM*	-3%	3%	i	/	L3MBTL1 inh-2=17*;L3MBTL1 ctr=-1%
CCc1ccc(/C=C(/C#N)C(N)=S)cc1	-3%	0%	-4%	?	-1%	14%	/
CCOc1ccccc1OCCCCN1CCCC1	1%	-10%	28µM*	0%	-7%	1%	/	L3MBTL1 inh-2=?;L3MBTL1 ctr=?
Cn1c(=O)c2[nH]cnc2n(C)c1=O.[CH2-][C@H](Cc1cccc2cc(C(=O)O)c(=O)oc12)OC.[Hg].[OH-]	/	/	/	/	-2%[14.2 µM]	/	/
O=C(CN1C(=O)S/C(=C\C=C\c2ccccc2)C1=O)Nc1ccccc1C(=O)O	1%	-8%	-12%	-11%	8%	-13%	112µM*	ADP FP counter=-15%
CCN(CC)C(=O)c1ccc2c(c1)C1C(Cl)C(Sc3ccccc3[N+](=O)[O-])CC1C(C(=O)O)N2 (centres undefined)	-11%	-25%	14µM*	?	18%	-22%	?	ADP FP counter=126µM*
CCc1ccc(N2C(=O)NC(=O)/C(=C\C=C\c3ccco3)C2=O)cc1	?	-1%	/	-17%	88%	8.9µM*	?	ADP FP counter=50µM*
C[C@H](N)Cc1ccccc1	/	-5%	/	/	/	/	/
CNC(C)Cc1ccc(OC)cc1 (centres undefined)	-4%	-10%	/	/	/	-12%	/
CC[C@]1(O)CC(O[C@@H]2CC(N(C)C)C(O)C(C)O2)c2c(cc3c(c2O)C(=O)c2c(O)cccc2C3=O)C1C(=O)OC (some centres undefined)	14µM*	28%	/	-21%	1%	10µM*	112µM*	ADP FP counter=4.5µM*
OC(c1ccc(Cl)cc1)(c1ccc(Cl)cc1)C(Cl)(Cl)Cl	-1%	/	/	/	-4%	-9%	/
Oc1ccc2c3c1OC1C(O)CC[C@@]4(O)[C@@H](C2)N(CC2CCC2)CC[C@]314 (some centres undefined)	-2%	-1%	/	-3%	6%	-6%	/
O=[As](O)(O)c1ccc2nc3cc([As](=O)(O)O)ccc3nc2c1	/	/	/	/	3%[14.2 µM]	/	/

High-throughput results deposited in PubChem by National Center for Advancing Translational Sciences (NCATS).
